# Test results as given in PubChem BioAssay AID504466 (National Center for Advancing Translational Sciences (NCATS), 2011).
# Among all 330,000 compounds or so, about 4,200 (1.3%) were called active. Another 6% or so got no clear call; they are omitted. The full list was thinned out, with actives kept by preference. Unmarked numbers belong to inactive results. Calls come from the whole dose curve; as a rule, active = well fitted activation curve with a large enough effect; inconclusive = small, poorly fitted or top-dose-only effect; inactive = no such curve, though single readings can be large or run the other way.
# Assay: qHTS screen for small molecules that induce genotoxicity in human embryonic kidney (HEK293T) cells expressing luciferase-tagged ELG1; note: nearly all actives have a fitted effect of over 60% in size; for activity change, positive = activation: % of control where 0% means no effect
# Settings: HEK293T ELG1-luciferase reporter, luminescence, 16 h; series mostly up to 46 µM; activity change, positive = activation: at the top concentration
# Procedure, shortened: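 Reporter readout depends on ELG1 protein level, which increases with genetic stress. After 16 hr compound exposure at 37 °C, luciferase activity was quantified using ONE-Glo.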
# Potency is the fitted concentration of half-maximal effect.
SMILES,"activity change, positive = activation",Potency
Cn1nnnc1SCC(=O)Nc1cccc(S(=O)(=O)N2CCCCC2)c1,1.1%,–
COc1ccccc1OCCCC(=O)Nc1ccc2c(c1)OCCO2,4.27%,–
COc1ccc(-c2csc(-c3cccs3)n2)cc1OC,–,16.4 µM (active)
c1ccc(Nc2nc(-c3ccncc3)cs2)nc1,–,1.46 µM (active)
O=C(NOCc1ccccc1)c1cccc([N+](=O)[O-])c1,12.2%,–
CC(C)n1cnc2c(NCc3ccccc3)cc(OCC3CCN(C)CC3)cc21,-8.43%,–
Cc1ccc2nc(-c3ccc(SCC(=O)Nc4cc(C)on4)nc3)[nH]c2c1,–,1.84 µM (active)
CCN(C(=O)CSc1nnc2ccccn12)C1CCS(=O)(=O)C1 (stereo not drawn),0.0236%,–
Cc1c(C(=O)Nc2cccc(S(=O)(=O)N3CCOCC3)c2)oc2ccccc12,-4.37%,–
Nc1cccc(CCc2nc3ccccc3[nH]2)c1,11%,–
CCCCOc1ccc(-c2nnc(-c3ccco3)o2)cc1,–,3.66 µM (active)
O=C(CSc1ncn[nH]1)Nc1ccc(Br)cc1Br,1.9%,–
CS(=O)(=O)N1CCC(C(=O)N2CCN(c3ccccc3)CC2)CC1,21.4%,–
COc1cccc(-c2sc3ccc(OC)cc3c2-c2ccc(OCCN3CCCCC3)cc2)c1,-1.09%,–
O=C(C[C@H]1C[C@H](C(=O)N2CCOCC2)[C@@]2(CCC3CCCC3)c3[nH]c4ccc(Cl)cc4c3CCN2C1=O)NCc1ccco1,-5.84%,–
O=C(N[C@H]1C/C=C\C(c2ccc(F)cc2)N(Cc2ccccc2)C(=O)C1)OCC1c2ccccc2-c2ccccc21 (stereo partly drawn),-1.55%,–
COc1ccc(C(=O)Nc2ccccc2C(=O)N/N=C/c2ccc(O)c(OC)c2)cc1,-12.2%,–
O=C(Nc1ccccc1)c1ccc(NC(=O)c2cccs2)cc1,12%,–
COc1ccc(NC(=O)CCN2CCCC2)c(OC)c1,2.14%,–
CSCC[C@H](NC(=O)OC(C)(C)C)C(=O)N/N=C/c1cc2ccc(C)cc2nc1Cl,0.217%,–
Clc1ccc(-c2csc(-c3ccncc3)n2)cc1,12.6%,–
COc1ccc(Nc2nc(-c3ccccc3)cs2)cc1,–,0.58 µM (active)
CC(Sc1nncn1C)C(=O)NCCC1=CCCCC1 (stereo not drawn),-0.535%,–
COc1ccc(S(=O)(=O)N2CCOCC2)cc1NC(=O)c1ccc(OCC(C)C)c(OC)c1,-1.88%,–
CC[C@]1(C(=O)OC)[C@H]2C(=O)N(Cc3ccccc3)C(=O)[C@H]2[C@H]2CN=C(SCc3ccccc3)N21,-1.3%,–

SMILES,"activity change, positive = activation",Potency
O=C(CCNC(=O)c1ccc(Br)cc1)NCCCc1ccccc1,2.41%,–
Cc1cc(C)c2nc(NC(=O)C3CCCO3)sc2c1 (stereo not drawn),–,3.55 µM (active)
CC[C@]1(C(=O)OC)[C@H]2C(=O)N(C)C(=O)[C@H]2[C@H]2CN(C)C(=NCc3ccccc3)N21,4.13%,–
Cc1ccnc(Nc2nc3ccccc3s2)n1,–,2.06 µM (active)
CCCc1cc(=O)[nH]c(SCC(=O)Nc2ccc(S(=O)(=O)N3CCCC3)cc2)n1,-0.499%,–
COc1cccc(-c2nc3cc(C)ccc3o2)c1,–,1.3 µM (active)
COC(=O)c1sc(NC(=O)c2csc3c2CCCC3)nc1C,–,2.59 µM (active)
O=C(OCC(=O)N1CCCCCC1)c1ccc(Cl)nc1,0.144%,–
CC1CC(=NNC(=O)C2COc3ccccc3O2)CC(C)(C)C1 (stereo not drawn),-0.92%,–
COC(=O)C1C(=O)c2c([nH]c(C(=O)OCCSC)c2C)CC1C (stereo not drawn),–,16.4 µM (active)
O=C(COc1ccc(F)cc1Br)NCC1COc2ccccc2O1 (stereo not drawn),0.352%,–
Cc1ccc(S(=O)(=O)N2CCN(C(=O)COC(=O)CNC(=O)c3ccc(C(C)(C)C)cc3)CC2)c(C)c1,-0.764%,–
O=C(CSc1nc2ccccc2c(=O)n1-c1ccc(F)cc1)NC1CC1,4.22%,–
O=C(OCCN1C(=O)c2ccccc2C1=O)Oc1ccccc1,0.764%,–
COc1ccc(NC(=O)CNc2cc(S(=O)(=O)N3CCOCC3)ccc2N2CCOCC2)c(OC)c1,5.87%,–
CCN(c1ccccc1)S(=O)(=O)c1ccc(C(=O)Nc2ccccc2OC)cc1,-6.55%,–
CCCCOC(=O)Nc1nnc(CC(=O)NCc2ccccc2)s1,10.2%,–
COc1ccc(-n2nnnc2CNC(=O)c2ccc3ccccc3c2)cc1,-1.6%,–
Cc1ccc(-c2csc(-c3c[nH]c4ccccc34)n2)cc1,–,23.1 µM (active)
O=C(Nc1ccc(NC(=O)c2cccs2)cc1)c1ccc2ccccc2c1,7.6%,–
CC(=O)c1sc(N/N=C\c2ccc(C)cc2)nc1C,–,18.4 µM (active)
CCCc1cc(=O)oc2c(C)c(OCC(=O)Nc3ccccn3)ccc12,–,5.17 µM (active)
CC1(C)CN(c2ccc(-c3ccnc4ncnn34)cc2)C1=O,–,12.6 µM (active)
CC(OC(=O)/C=C/c1ccccc1)C(=O)Nc1ccc(C(N)=O)cc1 (stereo not drawn),0.672%,–
Cc1cc(C(=O)NNC(=O)c2ccccc2O)c(C)o1,0.664%,–

SMILES,"activity change, positive = activation",Potency
Cc1ccc(Br)c(NS(=O)(=O)c2cccc(C(=O)N3CCNC(=O)C3)c2)c1,3.98%,–
Cc1ccccc1NC(=O)NNC(=O)OC(C)(C)C,-0.874%,–
O=C(c1cnccn1)N1CCN(S(=O)(=O)c2cccc(Cl)c2)CC1,1.23%,–
O=C(COC(=O)c1ccccn1)NNC(=O)c1ccc(Br)cc1,4.55%,–
COCCNC(=O)COc1ccccc1C,3.83%,–
CC(=NNC(=O)c1ccc2nc[nH]c2c1)c1ccc(Br)cc1,2.04%,–
Cc1ccc(S(=O)(=O)Cc2cc(-c3ccc(Cl)cc3)no2)cc1,-7.84%,–
C/C(=N\NC(=O)c1ccccc1F)c1ccccn1,–,3.66 µM (active)
O=C(COC(=O)c1ccc(F)c(S(=O)(=O)N2CCOCC2)c1)NCc1ccc2c(c1)OCO2,-1.23%,–
CCN1C(=O)c2cccc3c(N)ccc1c23,–,20.6 µM (active)
Cc1cc(C(=O)OCC(=O)N2C(C)CCCC2C)c2ccccc2n1 (stereo not drawn),-1.01%,–
CC[C@]12c3[nH]c4ccc(OC)cc4c3CCN1C(=O)C(CC(=O)NCCN1CCOCC1)C[C@@H]2C(=O)N1CCN(C(=O)C2CC2)CC1 (stereo partly drawn),6.98%,–
O=C(CCNC(=O)c1ccccc1)NN=Cc1ccc(Br)o1,-0.0854%,–
CC1CCCCC12NC(=O)N(CC(=O)N1CCN(c3ccccc3)CC1)C2=O (stereo not drawn),-1.11%,–
Cc1noc(C)c1NC(=O)Nc1cccc2c1O[C@H](CN(C)C(=O)Nc1ccccc1)[C@@H](C)CN([C@H](C)CO)C2=O,-0.827%,–
COc1cc2ccccc2cc1C(=O)Nc1ccc(NC(=O)c2cccs2)cc1,-6.8%,–
CCC(C)c1ccc(NC(=O)COC(=O)C2CCCC2)cc1 (stereo not drawn),13.7%,–
CN(Cc1cccnc1)C(=O)c1cc(COc2ccc3ncccc3c2)on1,-6.34%,–
C=CC[C@@H](Cc1ccc(F)cc1)C(=O)OC[C@H]1CCCN1C(=O)[C@H](CC=C)CC(=O)N(CCO)Cc1ccccc1,-5.84%,–
CC(=O)c1ccc2c(c1)OCCOCCOc1ccc(C(C)=O)cc1OCCOCCO2,-0.445%,–
Cc1ccc(Nc2nc(N3CCOCC3)nc(N3CCOCC3)n2)cc1Cl,0.349% [at 9.26 µM],–
NC(=O)COC(=O)/C=C/c1ccc2ccccc2n1,-0.149%,–
COc1cccc(Nc2nc(N)c([N+](=O)[O-])c(NCc3ccco3)n2)c1,-1.09%,–
Cc1noc(C)c1C(=O)OC(C)C(=O)Nc1ccc2c(c1)OCO2 (stereo not drawn),-1.04%,–
Nc1ccc(-c2nnc(-c3ccccc3)o2)cc1,–,16.4 µM (active)

SMILES,"activity change, positive = activation",Potency
c1csc(-c2cn3c(n2)SCC3)c1,3.5%,–
C=CCNC(=O)c1cc(-c2ccccc2O)on1,–,18.4 µM (active)
CC[C@@H](C)[C@@H]1CN([C@@H](C)CN2CCC[C@H]2CN2C(N)=NC[C@H]2C(C)C)C(=N)N1CCc1ccc(Cl)c(Cl)c1,1.26%,–
O=C(Nc1ccccc1N1CCN(c2ccccc2)CC1)c1cccc(F)c1,-9.53%,–
O=C(CCNC(=O)c1ccccc1Cl)NCc1ccco1,0.628%,–
COc1ccc(-n2ncc3c(SCC(=O)NNC(C)=O)ncnc32)cc1,15.2%,–
COC(=O)[C@@]1(C)[C@H]2C(=O)N(Cc3ccccc3)C(=O)[C@H]2[C@H]2CN=C(SCC3CC3)N21,1.44%,–
Cc1ccc(-c2csc(NC3OC(=O)c4ccccc43)n2)cc1 (stereo not drawn),-7.01%,–
COc1cc2c(cc1OC)/C(=C/C(=O)c1ccc(NC(C)=O)cc1)NCC2,9.13%,–
O=C(COC(=O)c1cc[n+]([O-])cc1)Nc1ccc(Cl)c(C(F)(F)F)c1,0.532%,–
Cc1onc(-c2c(F)cccc2Cl)c1C(=O)OCC(=O)N1C(C)CCCC1C (stereo not drawn),-5.26%,–
COc1cc(OC)cc(C(=O)NNC(=O)Cc2cccs2)c1,-0.795%,–
COc1ccc(C(=O)C(C)OC(=O)c2cccc(S(=O)(=O)Nc3c(C)n(C)n(-c4ccccc4)c3=O)c2)cc1 (stereo not drawn),1.17%,–
O=C(NCCc1cccc(F)c1)C1CCCN(c2nc3ccccc3s2)C1 (stereo not drawn),-3.62%,–
CC(=O)Nc1ccc(/C=C/C(=O)c2ccccc2)cc1,–,16.4 µM (active)
CC[C@]12c3[nH]c4cc(CCC(=O)N(C)C)ccc4c3CCN1C(=O)[C@@H](CC(=O)NCCCN(C)C)C[C@@H]2C(=O)N1CCN(C(=O)c2ccco2)CC1,-3.3%,–
CC(=O)Nc1cccc(-c2cnc3ccccc3n2)c1,–,10.3 µM (active)
C=CC[C@H](CC(=O)NCCO)C(=O)N[C@@H](COC(=O)[C@@H](CC=C)Cc1ccc(F)cc1)Cc1c[nH]c2ccccc12,-2.33%,–
COC(=O)CSc1nc(C)c2ccc(OC)cc2n1,-1.32%,–
Cc1cc(Cl)c(S(=O)(=O)Nc2ccc3c(c2)OCCO3)cc1OCC(N)=O,–,23.1 µM (active)
CCCOC(=O)C1=C(C)NC2=C(C(=O)C(C(=O)OC)C(C)C2)C1c1ccc(N(C)C)cc1 (stereo not drawn),0.467%,–
CCOC(=O)C1=CN(Cc2ccc(Br)cc2)S(=O)(=O)N(C)C1C (stereo not drawn),8.95%,–
Cc1cc(/C=C2/NC(=O)NC2=O)c(C)n1-c1cccnc1,8.4%,–
